Compound activity as filed in PubChem.
Hits are enriched below; roughly 4.2% of the tested compounds scored in any of these assays.
TRPV1 PAM: HTS Assay for Compounds that Act as Potentiators of the Vanilloid Receptor 1; TRPV1-expressing cells, Fluo-8 calcium influx, capsaicin EC20 potentiation; potentiation, % at 8.33 µM; 320,000 compounds, 0.02% hits; AID 540277, 2011; in the data active = potentiation above about 80%; inconclusive = between about 30% and that limit; also: 0% is about no effect
Target sequence (Q8NER1 whole entry, looked up): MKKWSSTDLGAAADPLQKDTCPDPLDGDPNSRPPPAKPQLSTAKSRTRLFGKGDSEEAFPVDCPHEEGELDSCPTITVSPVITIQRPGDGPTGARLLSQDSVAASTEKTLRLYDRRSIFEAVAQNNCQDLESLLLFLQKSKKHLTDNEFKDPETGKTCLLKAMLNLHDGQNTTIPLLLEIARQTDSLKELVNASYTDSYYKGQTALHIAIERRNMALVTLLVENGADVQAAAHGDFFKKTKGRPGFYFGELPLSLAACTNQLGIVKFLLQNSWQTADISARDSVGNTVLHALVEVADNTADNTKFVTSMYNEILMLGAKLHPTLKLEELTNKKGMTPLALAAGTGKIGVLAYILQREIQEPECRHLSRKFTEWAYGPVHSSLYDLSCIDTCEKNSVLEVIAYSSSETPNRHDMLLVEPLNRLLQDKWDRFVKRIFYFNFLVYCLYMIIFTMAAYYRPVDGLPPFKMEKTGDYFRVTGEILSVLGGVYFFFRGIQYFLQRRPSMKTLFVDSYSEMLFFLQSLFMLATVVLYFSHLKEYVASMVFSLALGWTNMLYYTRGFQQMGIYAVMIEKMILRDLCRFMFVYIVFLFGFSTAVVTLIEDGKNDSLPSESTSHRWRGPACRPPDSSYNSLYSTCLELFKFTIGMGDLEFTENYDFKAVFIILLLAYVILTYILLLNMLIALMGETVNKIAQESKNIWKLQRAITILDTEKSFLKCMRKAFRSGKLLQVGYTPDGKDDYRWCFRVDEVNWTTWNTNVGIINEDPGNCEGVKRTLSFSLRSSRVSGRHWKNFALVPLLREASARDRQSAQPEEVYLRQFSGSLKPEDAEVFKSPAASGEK
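Cells expressing TRPV1 were dye-loaded with Fluo-8 and read kinetically: 10 s baseline, 3 min after compound (agonist portion), then 2 min after EC20 capsaicin (allosteric enhancer portion). Calcium-bound dye fluorescence at 480/520 nm.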
D1 ag: Allosteric Agonists of the Human D1 Dopamine Receptor: qHTS. HEK293 T-REx D1 cells, calcium flux, agonist mode. activation, % at 2 µM. 360,000 compounds, 1% hits; in the data active = activation above about 30%; also: 0% is about no effect
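Agonism was scored from calcium flux recorded over 180 s (1 read/s) after pintool compound addition, following a 10-cycle baseline. Cells were inducible force-coupled HEK293 TREx D1, plated overnight at 30 C and loaded with no-wash calcium dye.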
D1 antag: Antagonist of Human D 1 Dopamine Receptor: qHTS. D(1A) dopamine receptor (Homo sapiens), P21728. HEK293 TREx D1 cells, calcium flux, dopamine EC80; hits give low values. activity change, negative = inhibition, % at 10 µM. 360,000 compounds, 3.2% hits; in the data active = activity change below about -30%; also: % is scaled to controls: 0 for no effect and ±100 for the full control effect
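Using tetracycline-induced force-coupled D1 Hek293 cells and a calcium dye, signals were followed for 180 s after compound, then for 180 s after EC80 dopamine, to detect inhibitors.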
TRPV1 agonist: HTS Assay for Compounds that Act as Agonists of the Vanilloid Receptor 1 | Transient receptor potential cation channel subfamily V member 1 (Homo sapiens), Q8NER1 | TRPV1-expressing cells, Fluo-8 calcium influx, agonist mode | activation, % at 8.33 µM | 320,000 compounds, 0.19% hits | AID 540275, 2011; in the data active = activation above about 80%; inconclusive = between about 30% and that limit; also: 0% is about no effect
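Fluo-8 calcium influx in TRPV1-expressing cells, kinetic read (ex 480/em 520 nm). Compound added and read 3 min for agonist activity, followed by capsaicin at EC20 final and 2 min further read for enhancement.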
D1 PAM: Potentiators of Human D1 Dopamine Receptor: qHTS | D(1A) dopamine receptor (Homo sapiens), P21728 | HEK293 TREx D1 cells, calcium flux, dopamine EC20 potentiation | potentiation, % at 10 µM | 360,000 compounds, 0.036% hits | AID 504651, 2011; in the data active = potentiation above about 30%; also: 0% is about no effect
Numbers without * were called inactive; i = inactive; u = inconclusive; x = no result given; ! = repeats disagree.

SMILES	TRPV1 PAM	D1 ag	D1 antag	TRPV1 agonist	D1 PAM
COc1cc(NC(=O)c2cccc3c2C(=O)N(C2CCCCC2)C3)cc(OC)c1OC	-5	-1	-78*!	u	1
COc1cc(/C=C(\C#N)c2ccccn2)cc(OC)c1O	15	38*	2	18	-1
COc1ccc(CCN2C(=O)CN(C3CCCCCC3)C(=O)C2c2ccc(Cl)cc2)cc1OC (stereo unspecified)	x	5	11	x	-1
O=C(NCc1ccccc1CN1CCCC1)c1ccc(OCc2cscn2)cc1	1	13	-17	-1	x
Cc1cc(C)c(C)c(S(=O)(=O)N2CCN(S(=O)(=O)c3ccc4c(c3)OCCO4)CC2)c1C	x	5	-48*	x	-2
CCc1ccc(OCCCC(=O)Nc2nccs2)cc1	-4	8	-30*	10	-1
Cc1ccc(NC(=O)CSc2n[nH]c(N)n2)cc1S(=O)(=O)N1CCOCC1	4	0	-64*	4	0
Cc1ccc(CCNC(=O)c2cc3ccccn3n2)cc1	x	2	-15	x	1
CCN1CCN(c2ccc(NC(=O)CCc3c(C)nc4c(-c5ccc(F)cc5)c(C)nn4c3C)cc2)CC1	-11	6	-79*	u	-14
O=C(Nc1ccc(F)cc1)c1cc2ccccc2o1	-9	-2	0	98*	-2
Cn1ncc2c(NCc3cccc(Cl)c3)ncnc21	x	2	-38*	x	-2
COc1ccc(NC(=S)NC2CC3CCCC(C2)N3C2CC2)cc1 (stereo unspecified)	9	3	-38*	1	-8
CCOC(=O)c1[nH]c(C)c(C(=O)OCC)c1C	-4	2	9	-2	x
O=C(NCCC1=CCCCC1)c1ccc2c(c1)N(Cc1ccc(Cl)cc1)C(=O)c1ccccc1S2(=O)=O	x	3	4	x	0
COC(=O)c1c(-c2cccs2)csc1NC(=O)c1ccc(C(C)(C)C)cc1	x	1	6	x	-2
CCOc1ccc(C(C)NC(=O)Nc2ccc(F)cc2F)cc1 (stereo unspecified)	-18	12	-77*	u	-1
Nc1cc(=O)nc(SCC(=O)Nc2cccc(Cl)c2)n1CCc1ccccc1	x	11	4	x	-1
N=c1oc2c3c4c(cc2cc1C(=O)Nc1ccccc1)CCCN4CCC3	11	385*	-88*	84*	-8
O=C(NCc1ccc(Cl)cc1)C1CCCN(c2ncnc3onc(-c4ccc(F)cc4)c23)C1 (stereo unspecified)	x	2	-8	x	-8
O=C(C1=C(O)C(=O)N(CCN2CCOCC2)C1c1cccc(Br)c1)c1cccs1 (stereo unspecified)	-12	4	-6	-12	2
COc1ccc(NC(=S)Nc2ccccc2C(F)(F)F)cc1	11	-1	x	1	-4
COC(=O)C(C(=O)OC)c1ncc(C(F)(F)F)cc1Cl	-11	-1	5	3	0
CCn1c(SCC(=O)Nc2ccc3c(c2)OCO3)nnc1-c1cnccn1	12	0	-32*	-3	-8
O=C(CCSCc1ccc(Cl)cc1)NCc1ccc(F)cc1Cl	x	10	-33*	x	-3
Cc1cc2c(c(=O)n1Cc1ccccc1)C1O[C@](CCCCN3C(=O)c4ccccc4C3=O)(Cc3cc(C#N)ccc31)O2	i	0	-9	i	3
SMILES	TRPV1 PAM	D1 ag	D1 antag	TRPV1 agonist	D1 PAM
Cc1ccc(NC(=O)C2CCN(S(=O)(=O)c3cccs3)CC2)cc1	-12	22	-37*!	u	-11
O=S(=O)(c1ccc(Cl)cc1)N1CCN(c2nc(-c3ccc(Cl)cc3)nc3ccccc23)CC1	x	0	-36*	x	2
COc1cc(C(=O)CC2(O)C(=O)N(Cc3ccccc3Cl)c3ccccc32)cc(OC)c1OC (stereo unspecified)	x	2	-7	x	-1
CCCNC(=O)c1ccc2c(=O)c(O)c(-c3cccc(Br)c3)[nH]c2c1	u	6	-36*	-4	-8
Cc1cc(C)c(NC(=O)CSc2nc3c([nH]c4ccccc43)c(=O)n2C)c(C)c1	x	-1	-13	x	-1
CC1CN(C(=O)CCC(=O)NCc2ccccc2)c2ccccc2S1 (stereo unspecified)	2	6	-3	13	-2
Fc1ccc(CCN2CCN=C2Nc2ccccc2)cc1	-24	35*	-15	2	-8
CCc1cccc(NC(=O)Cn2c(=O)c(C(F)(F)F)nc3ccccc32)c1	x	3	36	x	7
CCOC(=O)c1cnc2ccccc2c1NCc1ccco1	x	5	-39*	x	-14
CCc1c(C)nc2nncn2c1NCc1ccccc1	x	3	-22	x	0
C[C@@H](NC(=O)[C@@H]1Cc2ccccc2CN1C(=O)OC(C)(C)C)C(=O)NC1CCCC1	-2	0	-40*	-3	-1
CCn1c(C)c(C)c2cc(C(=O)NCc3ccc(F)cc3)ccc21	x	34*	16	x	-4
Fc1ccccc1-n1ncc2c1ncn1nc(COc3ccc(Cl)cc3)nc21	x	3	-3	x	5
CC1=C(c2ccc(Cl)cc2)S(=O)(=O)N=C1N1CCN(c2cccc(C(F)(F)F)c2)CC1	x	5	-1	x	-1
O=S(=O)(c1ccc(Br)cc1)N1CCn2cccc2C1c1ccc(Br)cc1 (stereo unspecified)	x	1	x	x	0
CCOc1ccc(NC(=O)Cn2c(=O)n(CCCC(=O)NCCc3ccc(Cl)cc3)c(=O)c3ccccc32)cc1	x	0	12	x	-1
CCc1c(-c2ccccc2)nc2ccccc2c1C(=O)NC(C)c1ccccc1 (stereo unspecified)	x	2	4	x	0
COc1cc(C2C(C(=O)OC(C)C)=C(C)N=C3SCCC(=O)N32)ccc1OCc1ccccc1 (stereo unspecified)	x	12	-5	x	-7
CC(C)c1ccc(NC(=O)COc2ccccn2)cc1	17	2	-91*	1	-9
Cc1cc(SC(C)C(=O)Nc2c(C)n(C)n(-c3ccccc3)c2=O)nc2ccccc12 (stereo unspecified)	3	0	-32*	2	-3
CC(=O)c1ccc(NS(=O)(=O)c2ccc(CC(C)C)cc2)cc1	19	40*	1	-11	-17
CCN(CC)CCNC(=O)c1ccc(NC(=O)C2CCN(S(=O)(=O)c3ccc4c(c3)OCCO4)CC2)cc1	6	2	-3	0	-6
Cc1cccc(N2CCN(C(=O)c3cn(C4CCCCC4)c(=O)c4c3c3ccccc3n4C)CC2)c1C	x	6	8	x	-2
O=C1c2cccc3c([N+](=O)[O-])ccc(c23)C(=O)N1c1ccc(Cl)cn1	-15	3	-49*	0	-8
COC(=O)c1ccc(NC(=O)CC2C(=O)N(c3ccccc3)C(=O)N2Cc2ccc(F)cc2)cc1 (stereo unspecified)	x	-2	-4	x	-2
